# Screening data: PubChem, Paczesny and Yang Labs, IUPUI and University of Michigan
# The full list was thinned out, with hits kept by preference.
# ST2 inh: inhibitors of human ST2 (IL1RL1) binding to IL-33; hit rate 2.3% among 78,000; inhibition, % for hits at 17 µM; Q01638; AlphaLISA ST2-Fc/biotin-IL-33 interaction, 1 h; in the data active = inhibition above about 30%
# Target sequence (Q01638 whole entry, looked up): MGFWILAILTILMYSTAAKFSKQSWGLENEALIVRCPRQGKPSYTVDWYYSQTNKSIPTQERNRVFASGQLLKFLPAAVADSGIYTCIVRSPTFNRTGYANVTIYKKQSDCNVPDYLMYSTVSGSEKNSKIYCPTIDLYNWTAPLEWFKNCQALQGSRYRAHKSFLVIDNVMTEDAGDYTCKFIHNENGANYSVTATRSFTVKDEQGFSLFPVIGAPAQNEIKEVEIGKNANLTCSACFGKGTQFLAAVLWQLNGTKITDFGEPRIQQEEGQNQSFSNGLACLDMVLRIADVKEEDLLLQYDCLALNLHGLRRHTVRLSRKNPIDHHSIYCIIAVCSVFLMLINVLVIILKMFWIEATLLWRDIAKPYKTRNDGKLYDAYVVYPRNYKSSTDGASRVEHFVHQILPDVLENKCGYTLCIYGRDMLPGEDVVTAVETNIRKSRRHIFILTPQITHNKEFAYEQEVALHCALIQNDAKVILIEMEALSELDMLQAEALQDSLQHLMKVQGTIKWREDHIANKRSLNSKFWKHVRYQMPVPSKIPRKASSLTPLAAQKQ
# * = called active by the depositor; i = inactive; ! = not active in a repeat.
SMILES,ST2 inh
COc1ccc(NC(=O)C(=O)NCCN2CCN(S(C)(=O)=O)CC2)cc1,i
CCN(CCN(C)C)Cc1ccc(Cl)cc1,i
CCN(CC)C(=O)N1CCC2(CCN(Cc3cnc(COC)nc3)CC2)CC1,i
O=c1[nH]c2ccc(S(=O)(=O)Nc3ccc(Cl)c(Cl)c3)cc2o1,i
O=C(NCC(=O)N1CCCCCC1)c1cccs1,i
CCN(CC)CCNC(=O)c1cc2cc3cc(OC)ccc3nc2s1,i
CC(C)c1cc(C(=O)N2Cc3cnn(Cc4ccc(F)cc4)c3C2)on1,i
O=C(Nc1ccc(Br)cc1)c1ccc(Cl)cc1Cl,i
COc1ccc(C=C2c3cc([N+](=O)[O-])cc([N+](=O)[O-])c3-c3c2cc([N+](=O)[O-])cc3[N+](=O)[O-])cc1,51%*
CCN(CC)c1ccc(CNc2ccc3c(c2)ncn3C)cc1,50%*!
Brc1ccc(CN2CCN(c3ccccc3)CC2)s1,i
Cc1cccc(OCC2CCCN(Cc3ncccc3C(=O)O)C2)c1 (stereo not given),i
CCc1cc2c(=O)oc(-c3ccccc3C)nc2s1,33%*
Cc1ccc2nc(-c3c[nH]c4ccccc34)c(NC3CCCC3)n2c1,i
COc1ccc(C2CC(c3cccs3)=NN2C(=O)CSc2c[nH]c3ccccc23)cc1 (stereo not given),i
O=C(O)c1cccc2c(CN3CCN(C(c4ccccc4)c4ccccc4)CC3)c[nH]c12,i
COc1ccc2cc3cc(C(=O)NCC4CCCO4)sc3nc2c1 (stereo not given),i
CCn1ccc(C(=O)NCc2cccnc2Oc2ccccc2F)cc1=O,i
CC(NC(=O)CCC1CCCCC1)c1ccccc1 (stereo not given),i
O=C(Nc1ccc2c(c1)OCO2)c1ccc(Br)cc1,i
COc1cc(Br)cc(/C=C/c2ccc3cccc(O)c3n2)c1O,38%*
COc1ccc(C2SCCN2C(=O)c2cc3ccccc3oc2=O)cc1OC (stereo not given),i
COc1ccccc1N1CCN(Cc2cc(I)c(O)c(OC)c2)CC1,i
CCn1c2ccccc2c2cc(CN3CCCN(C)CC3)ccc21,i
O=C(CSc1nc2ccccc2s1)Nc1nc2ccc([N+](=O)[O-])cc2s1,i
SMILES,ST2 inh
O=[N+]([O-])c1cc(-n2ncnc2-c2ccc(Cl)cc2)ccc1F,i
COc1ccc(CN[C@H]2C[C@H]3C(=O)NC[C@@H](CCC(=O)N4CCN(c5ccccc5)CC4)N3C2)cc1,57%*
O=C(CN1C(=O)/C(=C\c2ccc(Cl)cc2)Sc2ccccc21)NC1CCCC1,i
O=C(Nc1cc2cc([N+](=O)[O-])ccc2oc1=O)c1ccc(Cl)cc1Cl,i
COc1ccc(OCc2ccccc2F)c(/C=C2\C(=O)NN(c3ccccc3)C2=O)c1,35%*
Cc1cccn2c(=O)c(C=Nc3ccccc3)c(NCc3ccccc3)nc12,39%*
Oc1cccnc1N=Cc1cc(I)cc(I)c1O,i
O=C1C(Nc2ccc(O)cc2)=CC(=NS(=O)(=O)c2ccc(Cl)cc2)c2ccccc21,87%*
Cc1cc(CNc2ccc(C(=O)NCCC3COc4ccccc4O3)cn2)no1 (stereo not given),i
Fc1ccc(/C=C/CN2CCCC(Nc3ccccc3)C2)cc1 (stereo not given),i
N/C(=N/OC(=O)N1c2ccccc2Sc2ccccc21)c1ccccc1,50%*
Cc1ccc(-c2csc(NC(=O)c3cc(=O)c4ccccc4o3)n2)cc1C,i
CCN(CC)c1ccc(C2C(C#N)=C(N)Oc3n[nH]c(C)c32)cc1 (stereo not given),i
Cc1cc(NS(=O)(=O)c2ccc3c(c2)CCN3C(=O)C2CCC2)ccc1Br,i
CC(=O)N1CCC(C(=O)N[C@H]2CCN3C(=O)N(c4cccc(C(F)(F)F)c4)C(=O)[C@@H]3C2)CC1,i
CN(C)c1ccc(/C=C/c2ccnc3ccccc23)cc1,43%*
CC(=O)c1ccc(NC(=O)O[C@@H]2CO[C@H]3[C@@H]2OC[C@@H]3NC(=S)Nc2ccc(Cl)cc2)cc1,i
Clc1ccc(CN2CCN(c3ccccn3)CC2)cc1Cl,i
CCC(C)n1c(Cc2ccc(O)cc2)n[nH]c1=O (stereo not given),33%*
CCOc1ccc(C2Nc3ccccc3NC3=C2C(=O)CCC3)cc1 (stereo not given),i
Cc1ccccc1NC(=O)c1ccc(C(=O)Nc2ccccc2C)cc1,i
CCOC(=O)N1CCC(NCC(=O)Nc2ccc(N(C)C(C)=O)cc2)CC1,i
Cc1ccsc1[C@@H]1CCN(Cc2c(C)nn(C)c2Cl)C[C@H]1O,i
Cc1ccc(NC2=C(NCCO)C(=O)c3ccccc3C2=O)cc1,51%*
Cc1ccccc1-c1nc2cc(NC(=O)CC(C)C)ccc2o1,i
CC(CCC(O)C(C)(C)O)C1CCC2(C)C3=C(CC(O)C12C)C1(C)CC(OC(=O)CC(C)(O)CC(=O)O)C(O)C(C)(C)C1CC3 (stereo not given),i
COc1cc(C(=O)Nc2ccc(-c3nc4cc(C)ccc4o3)c(O)c2)cc(OC)c1OC,i
Cc1cc(C)c(NC(=O)c2cnc3n(c2=O)CCS3)c(C)c1,i
COc1ccc(N/C=C(\C#N)c2nc(-c3cc4cc([N+](=O)[O-])ccc4oc3=O)cs2)c(OC)c1,i
